Screens deposited in PubChem BioAssay by National Center for Advancing Translational Sciences (NCATS).
Shown are actives, neighbours in structure and some others; about 7% of the full set was active somewhere.
PI5P4Ka inh: blocks human PI5P4K alpha kinase activity | hit rate 1.2% among 330,000 | max response, % | PI5P4Kalpha enzyme, ADP-Glo luminescence, 60 min; stronger effect = lower value; active = max response of -50% or lower; inconclusive = between -30% and -50%; inactive = -30% or higher; note: value at the top dose of about 77 µM; % is set by controls: 0 for no effect and ±100 for the full control effect
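Quantitative HTS of the MLSMR library against PI5P4Kalpha with substrate. ATP added last at 5 microM final; room temperature, 60 minutes. Remaining ATP depleted, ADP converted and read as luminescence.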
JMJD2A Tudor inh: blocks the human JMJD2A Tudor domain; Potency, µM (series often up to 114 µM), without a hit: at the top dose activity change, negative = inhibition, usual class: inhibitors; hit rate 4.4% among 390,000; AlphaScreen JMJD2A-Tudor / H3K4me3 peptide binding; O75164; note: potency is the fitted concentration of half-maximal effect; % is set by controls: 0 for no effect and ±100 for the full control effect; nearly all actives have a fitted effect of over 50% in size
KAT2A inh: GCN5L2 (KAT2A) acetyltransferase inhibition | Q92830 | GCN5L2 HAT assay, ThioGlo1 CoA-SH fluorescence | Potency, µM (series often up to 58.9 µM), inactives show at the top dose activity change, negative = inhibition, usual class: inhibitors | hit rate 0.21% among 390,000 | AID 504327; note: potency is the fitted concentration of half-maximal effect; % is set by controls: 0 for no effect and ±100 for the full control effect
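Preincubate 20nM GCN5L2 with compound 15 min, RT → add 50uM ThioGlo1 + 75uM H3(1-25) + 70uM acetyl-CoA → read fluorescence 0 and 20 min. Primary qHTS; fluorescent artifacts likely.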
BAZ2B inh: BAZ2B (human) inhibition; Potency, µM (series often up to 114 µM), for inactives: at the top dose activity change, negative = inhibition, usual class: inhibitors; AlphaScreen BAZ2B-H3K14Ac peptide displacement; hit rate 4.4% among 360,000; Q9UIF8; note: potency is the fitted concentration of half-maximal effect; % is set by controls: 0 for no effect and ±100 for the full control effect; nearly all actives have a fitted effect of over 60% in size
Target sequence (Q9UIF8 whole entry, looked up): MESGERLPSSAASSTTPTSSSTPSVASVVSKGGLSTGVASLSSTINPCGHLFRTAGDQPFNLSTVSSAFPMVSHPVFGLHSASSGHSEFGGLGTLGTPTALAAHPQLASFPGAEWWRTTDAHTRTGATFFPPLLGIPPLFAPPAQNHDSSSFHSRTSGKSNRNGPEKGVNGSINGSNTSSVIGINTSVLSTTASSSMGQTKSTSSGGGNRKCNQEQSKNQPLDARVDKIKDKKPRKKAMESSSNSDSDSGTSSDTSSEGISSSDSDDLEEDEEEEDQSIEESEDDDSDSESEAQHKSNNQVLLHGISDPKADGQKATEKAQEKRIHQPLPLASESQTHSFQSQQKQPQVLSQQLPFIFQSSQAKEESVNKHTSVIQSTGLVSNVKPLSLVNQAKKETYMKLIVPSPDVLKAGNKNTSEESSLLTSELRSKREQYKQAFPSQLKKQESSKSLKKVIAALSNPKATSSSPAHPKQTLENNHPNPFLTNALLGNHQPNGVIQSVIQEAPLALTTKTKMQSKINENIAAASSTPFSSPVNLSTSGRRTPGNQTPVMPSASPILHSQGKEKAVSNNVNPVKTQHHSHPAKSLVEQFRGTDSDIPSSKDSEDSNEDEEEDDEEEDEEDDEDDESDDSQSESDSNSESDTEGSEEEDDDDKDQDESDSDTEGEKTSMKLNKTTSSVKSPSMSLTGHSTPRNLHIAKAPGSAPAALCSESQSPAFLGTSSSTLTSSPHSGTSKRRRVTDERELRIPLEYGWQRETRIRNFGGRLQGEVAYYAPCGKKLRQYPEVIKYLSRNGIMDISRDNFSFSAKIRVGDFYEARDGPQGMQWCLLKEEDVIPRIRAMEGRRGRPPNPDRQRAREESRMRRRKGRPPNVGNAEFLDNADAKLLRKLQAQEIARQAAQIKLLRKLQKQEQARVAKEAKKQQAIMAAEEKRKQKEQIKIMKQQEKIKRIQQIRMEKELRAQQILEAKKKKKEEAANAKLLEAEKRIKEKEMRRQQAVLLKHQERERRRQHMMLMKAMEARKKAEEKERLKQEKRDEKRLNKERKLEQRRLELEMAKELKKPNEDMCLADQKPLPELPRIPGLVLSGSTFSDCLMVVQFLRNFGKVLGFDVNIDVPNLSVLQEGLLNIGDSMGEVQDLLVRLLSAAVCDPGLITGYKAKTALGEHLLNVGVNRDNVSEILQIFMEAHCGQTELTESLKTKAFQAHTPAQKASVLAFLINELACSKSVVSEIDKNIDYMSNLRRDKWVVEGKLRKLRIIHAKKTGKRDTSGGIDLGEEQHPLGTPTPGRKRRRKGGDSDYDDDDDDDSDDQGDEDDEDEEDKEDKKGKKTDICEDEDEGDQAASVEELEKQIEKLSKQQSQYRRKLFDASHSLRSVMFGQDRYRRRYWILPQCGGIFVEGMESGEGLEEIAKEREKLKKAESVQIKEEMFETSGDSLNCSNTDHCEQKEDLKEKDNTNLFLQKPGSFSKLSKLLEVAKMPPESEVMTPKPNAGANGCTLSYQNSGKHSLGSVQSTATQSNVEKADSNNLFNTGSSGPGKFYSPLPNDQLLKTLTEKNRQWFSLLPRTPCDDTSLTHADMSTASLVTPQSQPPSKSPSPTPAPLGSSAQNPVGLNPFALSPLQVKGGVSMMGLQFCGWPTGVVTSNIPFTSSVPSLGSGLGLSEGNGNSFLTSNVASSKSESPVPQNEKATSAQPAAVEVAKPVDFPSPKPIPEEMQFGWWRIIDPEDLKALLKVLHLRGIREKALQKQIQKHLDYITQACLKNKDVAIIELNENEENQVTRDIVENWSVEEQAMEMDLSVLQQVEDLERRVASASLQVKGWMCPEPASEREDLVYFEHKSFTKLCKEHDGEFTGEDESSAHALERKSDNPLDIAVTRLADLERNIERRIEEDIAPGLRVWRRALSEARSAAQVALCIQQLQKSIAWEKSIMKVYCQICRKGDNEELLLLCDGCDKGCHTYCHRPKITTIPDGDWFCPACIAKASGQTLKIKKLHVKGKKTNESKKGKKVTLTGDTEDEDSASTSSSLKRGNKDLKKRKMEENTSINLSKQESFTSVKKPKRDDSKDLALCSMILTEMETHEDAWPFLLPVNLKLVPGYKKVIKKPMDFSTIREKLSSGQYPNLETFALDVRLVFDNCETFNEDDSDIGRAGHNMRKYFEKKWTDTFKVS
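Compounds, titrated to a top concentration of 110 uM, were incubated 30 min at room temperature with preformed BAZ2B/acetyl-K14 H3 peptide complex (50 nM each). Proximity signal was measured by AlphaScreen after 20 min with beads.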
HP1b chromo inh: blocks HP1-beta chromodomain binding to methylated histone tails. P83916. AlphaScreen HP1-beta / biotin-H3K9me3 peptide binding. Potency, µM (highest dose often 114 µM), for the others: at the top dose activity change, negative = inhibition, usual class: inhibitors. hit rate 0.56% among 390,000; note: potency is the fitted concentration of half-maximal effect; nearly all actives have a fitted effect of over 70% in size
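AlphaScreen: HP1-beta (50 nM) preformed 30 min with biotin-H3(1-18)K9me3 peptide (50 nM) in PBS pH 7.4, 0.01% Tween-20. Compound added for 30 min at RT, then streptavidin donor/nickel chelate acceptor beads (10 ug/mL) for 30 min.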
PLK1 PBD inh: PLK1 (human) polo-box domain binding inhibition | Plk1 PBD binding of FITC phosphopeptide, fluorescence polarization | Potency, µM, for the others: max response, negative = inhibition, hits mostly inhibitors | hit rate 2.8% among 360,000 | AID 720504; note: potency is the fitted concentration of half-maximal effect; series mostly up to about 57 µM; % is set by controls: 0 for no effect and ±100 for the full control effect; nearly all actives have a fitted effect of over 65% in size
The depositor's hits bear a star; ? = inconclusive; / = no result shown; [ ] = another dose, or the depositor's remark. Unless noted, calls come from the whole dose curve; as a rule, active = well fitted curve in the direction sought with a large enough effect; inconclusive = small, poorly fitted or top-dose-only effect, or another doubt; inactive = no such curve, though single readings can be large; an effect the other way counts as inactive or inconclusive.

SMILES	PI5P4Ka inh	JMJD2A Tudor inh	KAT2A inh	BAZ2B inh	HP1b chromo inh	PLK1 PBD inh
CCOC(=O)c1c(NC(=O)c2cc(=O)c3ccc(C)cc3o2)sc(C)c1C	/	-15.3%	-3.9%	0.9%	27.2%	/
CCOC(=O)c1[nH]c(C)c(C(=O)NCC2CCCO2)c1C (stereo not drawn)	-3.7	-19.1%	-0.3%	-3.6%	24.7%	-10.7%
COc1cc(N=Nc2ccc(C(=O)N(C)C)cc2)c(C)cc1N	-3.4	3.55µM*	/	/	20µM*	5.5%
C/C(N)=C(/C#N)C(=O)CSc1nc2ccccc2c(=O)n1Cc1ccc(C)cc1	-7.8	-19.6%	-12.7%	-32.4%	31.3%	-13.2%
O=C1c2ccccc2C(=O)N1CCCc1nc(-c2ccccn2)no1	-7.2	79.4µM*	-3.1%	?	-13.5%	29.9µM*
O=C(CCNC(=O)c1ccc(Cl)cc1)Nc1ncccc1O	-0.6	-24.0%	-8.0%	79.4µM*	25.7%	-16.7%
COc1ccc(CN2CCC(C(=O)N3CCCC(C)C3)CC2)cc1OC (stereo not drawn)	-4.6	17.8µM*	-2.8%	50.1µM*	-15.5%	-5.7%
CC(C)N(C)c1ncnc2c1ncn2[C@H]1CN(Cc2ccc(-c3ccccc3)cc2)C[C@@H](CO)O1	8.6	/	/	/	/	0.0%
CCCCSc1ncc(C(=O)OCC)c(N)n1	-18.3	?	-4.8%	12.5%	?	9.47µM*
Cc1ccc(-c2n[nH]c3c2C(c2ccc(C(C)(C)C)cc2)NC3=O)cc1 (stereo not drawn)	/	-15.0%	-15.3%	/	23.8%	/
Cc1cccc(NC(=S)NCC(c2cccnc2)N2CCOCC2)c1C (stereo not drawn)	-3.5	-3.5%	14.1%	-3.9%	14.3%	-18.9%
CCC(=O)Nc1ccc(C(=O)COC(=O)c2nc3nccc(C)n3n2)cc1	-90.0*	39.8µM*	?	10µM*	?	?
Cc1ccc(O)c(C(=O)/C=C/c2ccc3c(c2)OCCO3)c1	15.4	28.2µM*	-11.4%	28.2µM*	?	-8.9%
Oc1c(Br)cc(Br)cc1CNc1ccc(F)cc1	9.3	?	-10.7%	39.8µM*	-15.6%	-2.9%
O=C(O)c1cccc(C(=O)O)n1	/	/	-5.2%	-2.7%	/	/
COc1ccc(-n2c(SCC(=O)N3CCC(C(=O)O)CC3)nc3ccccc3c2=O)cc1OC	-2.9	-3.6%	-3.2%	3.4%	33.6%	-16.8%
CCOC(=O)Nc1sc(C)nc1-c1ccccc1	/	-10.7%	-0.4%	22.3%	8.7%	-2.2%
CCOC(=O)C1=C(N)Oc2cc(O)ccc2C1c1ccc([N+](=O)[O-])cc1 (stereo not drawn)	-4.9	50.1µM*	0.9%	?	-19.3%	-5.4%
C/C(=N/NC(=O)CNC(=O)/C=C/c1ccco1)c1ccc(Cl)cc1	?	-30.1%	-13.6%	56.2µM*	21.5%	-27.3%
CSc1ncccc1C(=O)OCC(=O)NC1CC1	-3.6	-7.6%	1.1%	1.6%	14.8%	-4.3%
CC(/C=C1\SC(=Nc2cccnc2)NC1=O)=C\c1ccccc1	?	79.4µM*	-12.8%	-10.2%	-15.7%	26.7µM*
CS(=O)(=O)Nc1ccc(-c2n[nH]c(=S)n2-c2ccccc2)cc1	/	5.62µM*	-1.0%	-7.5%	25.6%	-18.3%
CCCCn1c(-c2csc(CCC)c2)n[nH]c1=S	-9.0	?	3.8%	-3.9%	19.5%	-26.5%
CC(C)(C)SCCNC(=O)c1ccc(CN2CCc3ccccc3C2)cc1	-3.0	-23.4%	-15.5%	-3.7%	-5.9%	-5.9%
Cc1ccc2nc(NNC(=O)c3ccc(S(=O)(=O)N4CCc5ccccc5C4)cc3)sc2c1	-3.6	?	-7.1%	4.47µM*	32.9%	-6.9%
SMILES	PI5P4Ka inh	JMJD2A Tudor inh	KAT2A inh	BAZ2B inh	HP1b chromo inh	PLK1 PBD inh
COc1cccc(NC(=O)C2CCN(S(=O)(=O)c3ccc4c(c3)CC(C)N4C(C)=O)CC2)c1 (stereo not drawn)	-1.0	5.1%	-8.3%	-14.0%	29.4%	1.1%
Cc1cc(C)nc(Nc2ncc(O)n2-c2ccccc2)n1	/	56.2µM*	-12.9%	-36.9%	15.4%	1.6%
CCN1CCc2c(sc(NC(=S)NC(=O)c3ccco3)c2C(N)=O)C1	-9.8	?	-13.3%	-34.4%	?	23.8µM*
Clc1ccccc1OCCn1cnc2ccccc21	/	-17.7%	2.7%	10.8%	14.0%	-6.0%
COc1cccc(C2CC(=O)Nc3c2c(=O)[nH]c2ncnn32)c1OC (stereo not drawn)	/	-9.0%	-3.4%	-1.8%	14.8%	/
COC(=O)c1cc(NC(=O)c2cc3sccc3n2Cc2ccc(Cl)cc2)cc(C(=O)OC)c1	/	-28.8%	-2.3%	-20.3%	18.0%	/
S=C(NCCCc1cnc[nH]1)NCCN(Cc1ccc(Cl)c(Cl)c1)c1ccc(Br)cn1	/	56.2µM*	/	/	/	/
COc1ccccc1N(O)C1CC(=O)N(c2ccc(Br)cc2)C1=O (stereo not drawn)	/	25.1µM*	-29.0%	?	?	2.99µM*
CC(C)C#Cc1cnc2c(c1)C(=O)N([C@@H](C)CO)C[C@@H](C)[C@H](CN(C)Cc1cccc(F)c1)O2	7.2	/	/	/	/	-13.4%
Cc1ccccc1N1CCN(C(=S)c2ccc(-c3cccc([N+](=O)[O-])c3)o2)CC1	1.5	?	-16.6%	/	-24.1%	?
O=C(COC(=O)c1ccc(Br)o1)Nc1ncc([N+](=O)[O-])s1	-53.2*	?	?	?	-20.2%	10.6µM*
CCOc1ccccc1NC(=O)CSc1nnc(CCC(=O)Nc2ccccc2F)n1C	-4.1	-5.1%	-4.4%	-2.8%	15.1%	-1.3%
CC1=Nc2ccccc2/C1=C/c1sc(=O)n(CC(=O)N2CCCC2)c1O	0.2	-16.9%	-16.2%	7.5%	16.1%	-2.6%
O=C(NCCCN1CCOCC1)c1cc(-c2ccc(F)cc2)nc2ccccc12	1.9	9.1%	-1.3%	-2.6%	29.8%	8.4%
Cc1cccc(N2CCN(C(=O)C3CCN(C(=O)c4cc5sccc5n4C)CC3)CC2)c1C	/	?	-17.0%	22.4µM*	-21.0%	/
CNC(=O)c1cc(C(=O)c2ccc(Cl)cc2)c(Br)[nH]1	2.2	-2.7%	-4.6%	-33.3%	33.9%	3.8%
CC(C)CCn1c(=O)c2sccc2n2c(CCCC(=O)N3CCC(N4CCCCC4)CC3)nnc12	1.4	?	4.5%	-2.3%	-15.5%	-11.1%
CCCCN1C(=O)C(CC(=O)NCC2CCCCC2)CC(C(=O)N(C(C)C)C(C)C)=C1C (stereo not drawn)	5.8	/	/	/	/	-7.9%
Cc1c(CCNC(=O)c2ccc(Br)o2)sc2nc(-c3ccc(F)cc3)nn12	/	50.1µM*	-6.0%	-23.1%	23.8%	/
COc1ccc([C@H]2CC(=O)C=C(c3ccnc4ccc(Cl)cc34)C2)cc1	11.6	-25.0%	-7.1%	-9.4%	7.0%	-0.8%
